# Reference: the supplement of paper PMC3545927
# Some of the results follow. The true hit rate is not given.
# B1: HC1309 (peptide)
# chain: CALVETWKKPAGNASASA
# B2: HC1163 (peptide)
# chain: CAGIPFVSCQAGNASASA
# B3: HC2438 (peptide)
# chain: CATREVPCHRAGNASASA
# B4: FS-340 (peptide)
# chain: CAKGGRRSRNAGNASASA
# B5: HC216 (peptide)
# chain: CADPRRRSRNAGNASASA
# B6: FS-1357 (peptide)
# chain: CALINVRKRNAGNASASA
# B7: HC1662 (peptide)
# chain: CAVGIYLLPNAGNASASA
# B8: FS-1356 (peptide)
# chain: CALGGRRKRNAGNASASA
# B9: TR6 (peptide)
# chain: CALGIRSFRNAGNASASA
# B10: HC1446 (peptide)
# chain: CAKGGRKPARAGNASASA
# B11: HC1452 (peptide)
# chain: CAPDLGVRVCAGNASASA
# B12: FS-2386 (peptide)
# chain: CARVFRQVEKAGNASASA
# B13: FS-2013 (peptide)
# chain: CARFDRSVEKAGNASASA
# B14: FS-2490 (peptide)
# chain: CARFRREVEKAGNASASA
# B15: FS-3220 (peptide)
# chain: CARFDRSSGPAGNASASA
# B16: FS-1892 (peptide)
# chain: CARFRRDLVKAGNASASA
# B17: FS-3006 (peptide)
# chain: CARNIRSGVHAGNASASA
# B18: HC2261 (peptide)
# chain: CAEVVTSTWNAGNASASA
# B19: HC570 (peptide)
# chain: CAGGVVLVGLAGNASASA
# B20: FS-424 (peptide)
# chain: CAGDSRQRRLAGNASASA
# B21: FS-1572 (peptide)
# chain: CASRGRLRRLAGNASASA
# B22: FS-769 (peptide)
# chain: CAFLTRLRRPAGNASASA
# B23: FS-895 (peptide)
# chain: CAWQRRLRRLAGNASASA
# B24: FS-1364 (peptide)
# chain: CALPSRETRYAGNASASA
# B25: FS-55 (peptide)
# chain: CALPSRLRRMAGNASASA
# B26: FS-1118 (peptide)
# chain: CAEPRRQRRLAGNASASA
# B27: HC1655 (peptide)
# chain: CAPRWIWFCLAGNASASA
# B28: HC1313 (peptide)
# chain: CADYEPPVVHAGNASASA
# B29: FS-1635 (peptide)
# chain: CAKKSRSGRHAGNASASA
# B30: FS-2271 (peptide)
# chain: CARKKRVHFHAGNASASA
# B31: FS-43 (peptide)
# chain: CAKKSRKSRPAGNASASA
# B32: FS-676 (peptide)
# chain: CAKKSRAERKAGNASASA
# B33: FS-2968 (peptide)
# chain: CARKKRSGRHAGNASASA
# B34: HC556 (peptide)
# chain: CAYGMWPLLLAGNASASA
# B35: HC1915 (peptide)
# chain: CATTPCSGHWAGNASASA
# B36: HC796 (peptide)
# chain: CAAHGIDPNIAGNASASA
# B37: HC72 (peptide)
# chain: CATTPCDGSWAGNASASA
# B38: HC1725 (peptide)
# chain: CAMEECSLHLAGNASASA
# B39: FS-1256 (peptide)
# chain: CAREGRLKRDAGNASASA
# B40: FS-814 (peptide)
# chain: CAKQLRLKRDAGNASASA
# B41: FS-680 (peptide)
# chain: CAKRSHLKRDAGNASASA
# B42: FS-715 (peptide)
# chain: CARYGRCKRDAGNASASA
# B43: FS-2911 (peptide)
# chain: CAREGRSKALAGNASASA
# B44: FS-3134 (peptide)
# chain: CARYGRFLQPAGNASASA
# Target: furin, P09958
# Sequence (P09958 whole entry): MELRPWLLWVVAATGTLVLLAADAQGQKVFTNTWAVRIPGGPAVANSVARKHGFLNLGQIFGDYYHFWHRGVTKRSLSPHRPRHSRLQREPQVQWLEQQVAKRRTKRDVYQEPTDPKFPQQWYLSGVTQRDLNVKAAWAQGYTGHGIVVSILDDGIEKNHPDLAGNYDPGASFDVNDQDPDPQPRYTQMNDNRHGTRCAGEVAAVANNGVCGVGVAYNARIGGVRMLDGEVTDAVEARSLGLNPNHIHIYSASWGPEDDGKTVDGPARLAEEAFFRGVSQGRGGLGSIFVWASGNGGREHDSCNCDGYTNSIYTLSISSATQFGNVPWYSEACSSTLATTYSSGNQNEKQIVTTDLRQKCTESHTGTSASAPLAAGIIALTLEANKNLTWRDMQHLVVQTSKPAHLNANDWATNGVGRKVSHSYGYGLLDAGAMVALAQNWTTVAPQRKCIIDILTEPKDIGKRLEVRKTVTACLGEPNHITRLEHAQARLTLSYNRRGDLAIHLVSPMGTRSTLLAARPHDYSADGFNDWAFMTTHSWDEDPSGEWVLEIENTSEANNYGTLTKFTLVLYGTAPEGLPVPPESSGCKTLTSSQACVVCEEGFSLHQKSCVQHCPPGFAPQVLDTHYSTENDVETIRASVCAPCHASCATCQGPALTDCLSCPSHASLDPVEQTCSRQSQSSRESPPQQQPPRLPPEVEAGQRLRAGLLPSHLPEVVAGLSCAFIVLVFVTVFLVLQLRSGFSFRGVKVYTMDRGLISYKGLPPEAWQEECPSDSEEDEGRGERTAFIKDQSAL
# Experiment: furin cleavage Z-score vs untreated control; higher = more cleavage, active = 3.5 or more, inactive = 1 or less, 8 variable residues between constant flanks
# Outline: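 In 50 mM HEPES pH 7.5 with CaCl2 and NaCl, purified furin was incubated with bead-anchored 8-mer peptide–cDNA fusions at 1:10 enzyme:substrate in 0.01 ml. Incubation times were 7.5, 15 and 30 min. DNA set free by cleavage was adapter-tagged by PCR and sequenced, with read counts taken as abundance. Log counts relative to furin-free reactions, after lowess adjustment and median absolute deviation scaling, form the cleavage Z-score.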
Sequence,furin cleavage Z-score (7.5 min),furin cleavage Z-score (15 min),furin cleavage Z-score (30 min)
B1,0.819 (inactive),0.268 (inactive),-0.773 (inactive)
B2,-0.0749 (inactive),0.44 (inactive),-1.36 (inactive)
B3,0.921 (inactive),2.06,2.03
B4,4.05 (active),5.15 (active),6.68 (active)
B5,4.59 (active),5.65 (active),5.55 (active)
B6,0.912 (inactive),2.51,1.58
B7,0.402 (inactive),0.33 (inactive),-0.482 (inactive)
B8,11.1 (active),12.5 (active),7.53 (active)
B9,1.49,1.8,-0.165 (inactive)
B10,-0.269 (inactive),-0.328 (inactive),-1.51 (inactive)
B11,-1.67 (inactive),-0.653 (inactive),-0.786 (inactive)
B12,-1.6 (inactive),-2.06 (inactive),-1.6 (inactive)
B13,2.17,0.744 (inactive),3.51 (active)
B14,9.16 (active),8.26 (active),9.23 (active)
B15,-0.295 (inactive),1.66,0.428 (inactive)
B16,3.6 (active),6.06 (active),7.08 (active)
B17,-0.391 (inactive),-0.599 (inactive),-0.61 (inactive)
B18,-0.954 (inactive),1.01,0.548 (inactive)
B19,-0.221 (inactive),0.261 (inactive),-0.661 (inactive)
B20,-0.0244 (inactive),0.999 (inactive),0.163 (inactive)
B21,4.39 (active),6.32 (active),6.52 (active)
B22,-0.966 (inactive),-0.023 (inactive),0.341 (inactive)

Sequence,furin cleavage Z-score (7.5 min),furin cleavage Z-score (15 min),furin cleavage Z-score (30 min)
B23,3.85 (active),5.94 (active),6.13 (active)
B24,2.17,1.29,-0.268 (inactive)
B25,9.43 (active),11.4 (active),8.99 (active)
B26,3.93 (active),4.47 (active),4.27 (active)
B27,2.54,0.216 (inactive),2.32
B28,-0.331 (inactive),-1.03 (inactive),0.818 (inactive)
B29,1.49,3.83 (active),4.08 (active)
B30,-0.215 (inactive),-0.15 (inactive),0.343 (inactive)
B31,-1.56 (inactive),-0.706 (inactive),-1.33 (inactive)
B32,-0.262 (inactive),-0.389 (inactive),0.536 (inactive)
B33,8.42 (active),11.9 (active),8.64 (active)
B34,1.73,0.0218 (inactive),-0.323 (inactive)
B35,-0.316 (inactive),1.87,0.16 (inactive)
B36,-0.768 (inactive),-0.681 (inactive),0.0731 (inactive)
B37,0.037 (inactive),1.11,0.507 (inactive)
B38,-0.0304 (inactive),0.668 (inactive),0.792 (inactive)
B39,11.7 (active),13 (active),11 (active)
B40,15 (active),13.5 (active),10.4 (active)
B41,6.24 (active),7.72 (active),6.62 (active)
B42,15.2 (active),15.5 (active),11.9 (active)
B43,0.205 (inactive),2.53,0.493 (inactive)
B44,0.584 (inactive),1.53,0.786 (inactive)
